The record followed here is PubChem BioAssay (NCI).

About 83,000 compounds went through this panel and 20% of them were active in at least one assay; those are over-represented in the sample as a whole.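 Activity criterion: percent growth below 10, measured after cells in 96-well plates were exposed to a single compound concentration for 48 hours.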 Values without a mark were called inactive. The source made the active and inactive calls.

What all share (experiment): NCI-60 one-dose screen, 48 h (100 = growth as untreated, 0 = no growth, -100 = all killed)
Details in all cases: 10 µM

Experiment [1] has as its system T-47D breast.
Experiment [2] has as its system BT-549 breast.
The test system of experiment [3] is SW-620 colon.
Experiment [4] concerns MCF7 breast.
Experiment [5] deals with HCT-116 colon.
Experiment [6] deals with HCC-2998 colon.
For experiment [7], the system named is KM12 colon.
In experiment [8] the test system is MDA-MB-435 melanoma.

For the molecule `O=C(Cn1ccc(=O)[nH]c1=O)c1ccc([N+](=O)[O-])o1`, the growth was 80.4% in experiment [1]; 99.4% in experiment [2]; 102% in experiment [3]; 38.2% in experiment [4]; 88.7% in experiment [5]; 111% in experiment [6]. Further, in experiment [7], the growth was 83.9%.
For `Cn1cnc([N+](=O)[O-])c1Sc1nnc(-c2ccccc2)c(-c2ccccc2)n1`, the growth in experiment [1] was 9.12% (active); in experiment [8], 42.1%; in experiment [3], 48%; in experiment [4], 61.9%; in experiment [5] it was 32.8%; in experiment [6], 96.8%. Also, the growth in experiment [7] is 92.5%.
For `O=[N+]([O-])c1ccc(-c2nc(-c3ccccc3)c(-c3ccccc3)n2-c2ccccc2)cc1`, the growth was 21.6% in experiment [1]; 36.5% in experiment [8]; 48.8% in experiment [3]; 19.6% in experiment [4]; 33.2% in experiment [5]; -36.9% (active) in experiment [6]. In experiment [7], the growth was 37%.
For `CCN(CCCNC(=O)Cc1cc(=O)oc2cc(N(C)C)ccc12)CCNc1ccnc2cc(Cl)ccc12`, the growth in experiment [1] was 123%; in experiment [8] it was 46.7%; in experiment [3], 74.9%; in experiment [4], 66%; in experiment [5], 53.3%; in experiment [6] it was 79.5%.
On to `C#C[C@]1(O)CC[C@H]2[C@@H]3CC[C@H]4CC(F)(F)CC[C@]4(C)[C@H]3CC[C@@]21C`, for which the growth is 64.7% in experiment [1]; 58.6% in experiment [2]; 87.9% in experiment [3]; 88.9% in experiment [4]; 76.6% in experiment [5]; 112% in experiment [6]. In addition, in experiment [7], the growth is 87.2%.
Turning to `COc1ccc2nc(NC(=O)Nc3c(F)cccc3F)sc2c1`, the growth is 106% in experiment [1]; 99% in experiment [8]; 105% in experiment [3]; 95.6% in experiment [4]; 102% in experiment [5]; 102% in experiment [6]. The growth in experiment [7] is 112%.
`CCc1ccc(-c2nnc(COc3ccc(-c4nc5ccc(C)cc5[nH]4)cc3OC)o2)cc1`: the growth is 15% in experiment [1]; 38.8% in experiment [2]; 86.7% in experiment [3]; 30.6% in experiment [4]; 37.1% in experiment [5]; 97.9% in experiment [6]. Also, the growth in experiment [7] was 50.9%.
For `CCC(CCNc1cc(OC)cc2cccnc12)CN1C(=O)c2ccccc2C1=O` (stereo not drawn), the growth in experiment [1] was 32.7%; in experiment [8], 107%; in experiment [3] it was 135%; in experiment [4], 31.1%; in experiment [5], 99.5%; in experiment [6], 105%. For the same molecule, in experiment [7], the growth was 99%.
As for `COc1cc(C2C(C#N)=C(c3c[nH]c4ccccc34)Nc3nc(N)[nH]c(=O)c32)cc(OC)c1OC` (stereo not drawn), the growth was 36.2% in experiment [1]; 51.6% in experiment [2]; 86.9% in experiment [3]; 42.2% in experiment [4]; 93.1% in experiment [6]; 94.1% in experiment [7].
Turning to `COc1cccc(-c2nnc(COc3ccc(-c4nc5ccccc5[nH]4)cc3OC)o2)c1`, the growth in experiment [1] was 73.6%; in experiment [2], 81.7%; in experiment [3], 110%; in experiment [4], 73.6%; in experiment [5], 73%; in experiment [6], 105%. Also, the growth in experiment [7] is 98%.
Regarding `CCCCCCCCCCCCCC[n+]1ccc(C)cc1`, the growth in experiment [1] was 12.4%; in experiment [2] it was -45% (active); in experiment [3] it was -3.73% (active); in experiment [4] it was 0.934% (active); in experiment [5], 0.372% (active); in experiment [6], -69.7% (active). Further, in experiment [7], the growth is -97.9% (active).
As for `CC1(C)CNC(=O)N1`, the growth is 99.2% in experiment [1]; 103% in experiment [2]; 102% in experiment [3]; 94.5% in experiment [4]; 91.6% in experiment [5]; 95.7% in experiment [6]. Moreover, the growth in experiment [7] is 104%.
Turning to `CC(C)OCc1cc(CN2CCN(c3cccc(Cl)c3)CC2)c(O)c2ncccc12`, the growth was 3.25% (active) in experiment [1]; -46% (active) in experiment [2]; -3.23% (active) in experiment [3]; 4.89% (active) in experiment [4]; -55.5% (active) in experiment [5]; -21.6% (active) in experiment [6]. For the same molecule, in experiment [7], the growth was -23% (active).
`CCOC(=O)C1=C(Nc2ccc(OC)cc2)C(N)=NC1=N`: the growth is 47.5% in experiment [1]; 56.2% in experiment [2]; 25.2% in experiment [3]; 13.7% in experiment [4]; 34.5% in experiment [5]; 81% in experiment [6]. Also, the growth in experiment [7] was 30.2%.
As for `Oc1ccc(/C=N\Nc2ccccn2)c(O)c1`, the growth in experiment [1] was 33.7%; in experiment [2], 23.7%; in experiment [3] it was 35.3%; in experiment [4] it was 0.224% (active); in experiment [5], 4.54% (active); in experiment [6], 23.9%. Moreover, the growth in experiment [7] was 38.4%.
As for `COc1ccc2c(=O)cc(C(Cl)(Cl)Cl)oc2c1`, the growth in experiment [2] was -11.9% (active); in experiment [8] it was -81% (active); in experiment [3], -2.53% (active); in experiment [4], -9.4% (active); in experiment [5], 4.23% (active).
`CC(=O)Nc1nc(C)c(C(=O)N/N=C/c2cccn2C)s1`: the growth is 121% in experiment [1]; 104% in experiment [8]; 102% in experiment [3]; 87.5% in experiment [4]; 111% in experiment [5]; 70.8% in experiment [6]. Besides, the growth in experiment [7] is 105%.
Take `CCOC(=O)c1sc(NC(=O)c2cc(OC)c(OC)c(OC)c2)nc1C`: the growth in experiment [1] was 118%; in experiment [8], 102%; in experiment [3], 98.1%; in experiment [4], 87.5%; in experiment [5], 111%; in experiment [6] it was 57.4%. In addition, in experiment [7], the growth was 99.3%.
Regarding `FC(F)(F)c1ccc(-c2cnc(Cl)nc2NCc2cc(C(F)(F)F)cc(C(F)(F)F)c2)cc1`, the growth was 10.5% in experiment [1]; 26.2% in experiment [2]; 17.5% in experiment [3]; 4.38% (active) in experiment [4]; 4.49% (active) in experiment [5]; 13.1% in experiment [7].
As to `COc1ccc(COC(=O)CC(C)C)cc1`, the growth in experiment [1] is 96.7%; in experiment [2], 100%; in experiment [3], 105%; in experiment [4], 99.7%; in experiment [5], 96.3%; in experiment [6] it was 103%. In experiment [7], the growth was 98%.
For the molecule `CCCc1ccnc(NS(=O)(=O)c2ccc(N)cc2)n1`, the growth is 64% in experiment [1]; 77.9% in experiment [8]; 99.5% in experiment [3]; 49.2% in experiment [4]; 66.1% in experiment [5]; 86.9% in experiment [6]. Also, the growth in experiment [7] is 74.9%.
As to `O=C(N/N=C/c1ccccc1O)c1ccccc1`, the growth in experiment [2] is 60.4%; in experiment [8] it was 56.7%; in experiment [3] it was 42.2%; in experiment [4], 3.31% (active); in experiment [5] it was 14.9%; in experiment [7], 35.4%.
With `c1ccc(COCC[P+](c2ccccc2)(c2ccccc2)c2ccccc2)cc1`, the growth in experiment [2] was 5.25% (active); in experiment [8], -0.102% (active); in experiment [3], 14%; in experiment [4], 4.89% (active); in experiment [6] it was 6.68% (active); in experiment [7] it was 6.34% (active).
As for `COc1cc(/C=C/C(=O)c2cc(-c3ccc(F)cc3)ccc2O)cc(OC)c1OC`, the growth in experiment [2] was 88%; in experiment [8] it was 70.7%; in experiment [3] it was 80.9%; in experiment [4], 68.6%; in experiment [5] it was 60%; in experiment [6] it was 93.1%. Further, the growth in experiment [7] was 86%.
With `O=C(c1ccccc1)C(Sc1ccccc1)c1ccccc1` (stereo not drawn), the growth in experiment [2] is 92.9%; in experiment [3] it was 57.8%; in experiment [4], 94%; in experiment [5], 55.8%; in experiment [6], 87.8%; in experiment [7] it was 99.5%.
For `N#CCC1CCCC1`, the growth in experiment [2] was 112%; in experiment [8], 91.2%; in experiment [3], 104%; in experiment [4], 92.8%; in experiment [5], 99.8%; in experiment [6], 104%. In experiment [7], the growth is 110%.
`C/C(=N\NC(=O)c1sc(=S)n(C)c1N)c1cc2ccccc2o1`: the growth is 87.2% in experiment [2]; 41% in experiment [8]; 81.3% in experiment [3]; 34.8% in experiment [4]; 59.1% in experiment [5]; 21.5% in experiment [7].
As for `Cc1ccc(-n2c(-c3cc4c([nH]c5ccccc54)c(-c4cccc(O)c4)n3)n[nH]c2=S)cc1`, the growth in experiment [2] is -35.7% (active); in experiment [8], 1.24% (active); in experiment [3], 10.5%; in experiment [4], 2.88% (active); in experiment [5] it was 3.29% (active); in experiment [6], -52.5% (active). In addition, the growth in experiment [7] was 5% (active).
Turning to `N/C(=N\O)c1cn(C2OC(CO)C(O)C2O)c2ncnc(N)c12` (stereo not drawn), the growth in experiment [2] was 14%; in experiment [8] it was -73.1% (active); in experiment [3] it was -12.1% (active); in experiment [4] it was -29.9% (active); in experiment [5], 9.85% (active); in experiment [6], -23.1% (active). Also, in experiment [7], the growth was -24.2% (active).
For the molecule `O=S(=O)(NCCO)c1ccc(OCCOc2ccc(S(=O)(=O)NCCO)cc2)cc1`, the growth in experiment [2] was 95.7%; in experiment [8], 104%; in experiment [3], 101%; in experiment [4] it was 96%; in experiment [5], 102%; in experiment [6], 9.56% (active). In addition, in experiment [7], the growth is 104%.
Consider `COc1ccccc1NC1=C(N2CCCCC2)C(=O)c2ccccc2C1=O`, for which the growth is 94.2% in experiment [2]; 93.4% in experiment [3]; 74.8% in experiment [4]; 78.1% in experiment [5]; 91.7% in experiment [6].
Take `Nc1ccn([C@@H]2O[C@H](COP(=O)(O)O[C@@H]3C[C@H](n4cc(F)c(=O)[nH]c4=O)O[C@@H]3COP(=O)(O)O[C@@H]3C[C@H](n4cc(F)c(=O)[nH]c4=O)O[C@@H]3COP(=O)(O)O[C@@H]3C[C@H](n4cc(F)c(=O)[nH]c4=O)O[C@@H]3COP(=O)(O)O[C@@H]3C[C@H](n4cc(F)c(=O)[nH]c4=O)O[C@@H]3COP(=O)(O)O[C@@H]3C[C@H](n4cc(F)c(=O)[nH]c4=O)O[C@@H]3COP(=O)(O)O[C@@H]3C[C@H](n4cc(F)c(=O)[nH]c4=O)O[C@@H]3COP(=O)(O)O[C@@H]3C[C@H](n4cc(F)c(=O)[nH]c4=O)O[C@@H]3COP(=O)(O)O[C@@H]3C[C@H](n4cc(F)c(=O)[nH]c4=O)O[C@@H]3COP(=O)(O)O[C@@H]3C[C@H](n4cc(F)c(=O)[nH]c4=O)O[C@@H]3COP(=O)(O)O[C@@H]3C[C@H](n4cc(F)c(=O)[nH]c4=O)O[C@@H]3COP(=O)(O)OCCOCCOCCOCCOCCOCCO)[C@H](O)C2O)c(=O)n1` (stereo partly drawn): the growth in experiment [2] was 48.7%; in experiment [8], 61.4%; in experiment [3], 58.2%; in experiment [4], 19.4%; in experiment [5] it was 20.4%; in experiment [6], 50.4%. For the same molecule, the growth in experiment [7] is 47%.
